Bioassay records deposited in PubChem by National Center for Advancing Translational Sciences (NCATS).
Most compounds without a hit are left out; they make up all but 2.4% or so of the library.
D2 PAM-1: potentiates the human D2 dopamine receptor allosterically; potentiation, % (no concentration beside the values); hit rate 0.23% among 360,000; DiscoveRx D2 beta-arrestin cells, luminescence, 90 min; 100% = 57 uM dopamine signal; AID 624464; P14416; in the data active = potentiation above about 50%; inconclusive = mostly about 30% to 49%
Target sequence (P14416 whole entry, looked up): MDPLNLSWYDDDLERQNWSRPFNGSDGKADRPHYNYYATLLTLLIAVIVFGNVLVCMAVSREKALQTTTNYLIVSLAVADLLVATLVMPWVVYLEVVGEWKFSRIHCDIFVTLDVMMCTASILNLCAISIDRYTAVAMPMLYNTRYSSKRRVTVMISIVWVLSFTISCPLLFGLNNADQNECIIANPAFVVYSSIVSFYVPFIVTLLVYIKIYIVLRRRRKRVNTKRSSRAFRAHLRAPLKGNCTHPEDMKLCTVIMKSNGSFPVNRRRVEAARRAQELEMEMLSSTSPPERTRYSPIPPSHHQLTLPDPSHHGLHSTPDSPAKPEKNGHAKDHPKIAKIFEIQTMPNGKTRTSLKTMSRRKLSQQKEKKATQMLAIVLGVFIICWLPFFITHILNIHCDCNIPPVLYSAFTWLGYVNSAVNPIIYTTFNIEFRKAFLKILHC
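PathHunter D2 cells, attached overnight at 37 deg C, received compound in DMSO plus dopamine at EC20 (50 nM final) for 90 min at 37 deg C. Beta-arrestin recruitment was read as luminescence after 1 h with detection reagent at ambient temperature.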
D2 antag: antagonists of human D2 dopamine receptor; P14416; AID 485344; inhibition, % at 10 µM; hit rate 2% among 340,000; HEK293 TREx D2 cells, calcium flux, dopamine EC80; in the data active = inhibition above about 30%; inactive = below that, where a call was filed
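Inhibition of EC80 dopamine-driven calcium flux, recorded kinetically, defines activity here; cells are a tetracycline-induced HEK293 T-REx line expressing force-coupled D2.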
D2 ag-1: activates the human D2 dopamine receptor; DiscoveRx PathHunter D2 beta-arrestin, luminescence, 90 min; 100% = 57 uM dopamine signal; AID 624465; hit rate 0.084% among 360,000; P14416; activation, % (no concentration beside the values); in the data active = activation above about 40%; inconclusive = between about 15% and that limit
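Agonist mode: compounds alone added to overnight-plated D2 PathHunter cells for 90 min at 37 C, with 57 uM final dopamine (EC100) defining full response. Beta-arrestin recruitment detected by chemiluminescent reagent, read after 1 h at ambient temperature.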
D2 PAM-2: positive allosteric modulators of human D2 dopamine receptor; hit rate 0.34% among 340,000; potentiation, % at 10 µM; HEK293 T-REx D2, calcium flux, EC20 dopamine potentiation; P14416;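 active = potentiation over 3 SD above the plate norm, cut at about 30% in these data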
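Primary screen. Calcium kinetics in induced HEK293 T-REx D2 cells: compound pre-addition 180 s, EC20 dopamine, 180 s more.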
D2 ag-2: activates the human D2 dopamine receptor; P14416; HEK293 T-REx D2 cells, calcium flux agonist mode; activation, % at 2 µM; hit rate 0.53% among 340,000;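 active = activation over 3 SD above normal in the single-dose calcium agonist read, cut at about 30% in these data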
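Tetracycline-induced HEK293 Trex cells with D2 receptor force-coupled to calcium signaling, plated overnight at 30 C and loaded with no-wash calcium dye. Calcium flux read kinetically for 180 s after compound addition; responses flag agonists.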
Large screens that a line does not name were inactive.

O=C(Nc1nccs1)C1CCCN(S(=O)(=O)c2cccc3cccnc23)C1 (configuration not stated)	D2 antag 39
Cc1ccc(OCC(O)CN2CCN(Cc3ccc4c(c3)OCO4)CC2)cc1C (configuration not stated)	none
Cc1c(O)c(CN2CCCCC2)cc2c1oc(=O)c1ccccc12	D2 antag 66
CC(NC(=O)CN1C(=O)c2ccccc2C1=O)c1ccccc1 (configuration not stated)	none (no result: D2 antag, D2 PAM-2, D2 ag-2)
CCOc1ccc(OCCSc2ccc(S(=O)(=O)N3CCN(C)CC3)cn2)cc1	D2 antag 30
COc1ccc(OC)c(NC(=O)C(CCSC)NS(=O)(=O)c2cccs2)c1 (configuration not stated)	D2 antag 32.4
O=C(Nc1cccc2c1CCCC2)c1cc([N+](=O)[O-])cc([N+](=O)[O-])c1	D2 PAM-1 62
C/C(=N\Nc1nccnc1Cl)c1ccc(Br)cc1	none
COc1ccc(-c2cc3c(=O)n(CC(=O)NCCCN4CCC(Cc5ccccc5)CC4)ncn3n2)cc1	D2 antag 89
CCc1cccc(N=c2c([N+](=O)[O-])nn(-c3ccc(Cl)cc3)n2O)c1	D2 PAM-1 86.7
COc1cccc(Cc2nc3ccccc3nc2SCC(=O)Nc2cccc(C)c2)c1	none (no result: D2 PAM-1, D2 antag, D2 ag-1, D2 ag-2)
Cc1nn(CC(=O)Nc2cccc(C(F)(F)F)c2)c(=O)c2nn(-c3ccccc3)c(C)c12	none (no result: D2 PAM-1, D2 antag, D2 ag-1)
CN1CCN(C2=Cc3ccccc3Sc3cc(F)c(Cl)cc32)CC1	D2 antag 74
C/C=C(\C)C(=O)OC1[C@H](OC(C)=O)C2(CO)C(CC1(C)C)C1=CCC3C4(C)CCC(O[C@@H]5O[C@H](C(=O)O)[C@@H](O[C@@H]6O[C@H](CO)[C@@H](O)[C@H](O)[C@H]6O)[C@H](O)[C@H]5O[C@H]5O[C@H](CO)[C@@H](O)[C@H](O)[C@H]5O)[C@](C)(CO)C4CCC3(C)[C@]1(C)C[C@H]2O (some centres not stated)	D2 ag-1 41.1 (no result: D2 antag, D2 PAM-2, D2 ag-2)
CN(CC(=O)Nc1ccc(F)cc1)C(=O)COc1ncnc2ccccc12	none
c1ccc(CNc2nc3ccccc3n3cnnc23)nc1	none
Cc1ccc(NC(=S)NC2CCN(Cc3ccccc3)CC2)c(C)c1	D2 antag 46.9
COc1ccc(NC(=O)COCc2cc(-c3cccs3)on2)cc1	none (no result: D2 PAM-1, D2 antag, D2 ag-1)
Cc1ccc(CN2CCN(C(=O)C3CCC3)CC2)cc1	none
COC(=O)C1=C(O)/C(=C\c2cc(C)n(-c3ccccc3C)c2C)N=C1C	D2 antag 32.1
Cc1cc(C)cc(NC(=O)CN2CCN(c3ncccn3)CC2)c1	none
COC(=O)[C@@]1(Cc2ccc(OC)cc2)[C@@H]2C(=CC(=O)[C@H]2CC(=O)C(=O)N2CCCC2)CN1C(=O)c1ccccc1	D2 antag 38.0
CCOC(=O)c1sc(N2C(=O)c3oc4ccc(F)cc4c(=O)c3C2c2ccc(O)cc2)nc1C (configuration not stated)	none (no result: D2 PAM-1, D2 antag, D2 ag-1)
Cc1ccc(NC(=O)C(C)N2CCCC2)cc1Cl (configuration not stated)	D2 antag 33
CCOC(=O)N1CCC(NC(=O)C2CCN(S(=O)(=O)c3cccc4cccnc34)CC2)CC1	D2 antag 51
CN(Cc1ccccc1)S(=O)(=O)c1cc(Br)cc2c1N(C(=O)C1CC1)CC2	none (no result: D2 PAM-1, D2 antag, D2 ag-1)
CCOc1ccc(CN(C)CC(O)COC(c2ccc(OC)cc2)c2ccc(OC)cc2)cc1 (configuration not stated)	D2 antag 30.3
O=C(c1ccco1)N1CCN(Cc2ccc(F)cc2)CC1	D2 PAM-1 inconclusive, D2 antag 58, D2 ag-1 44, D2 ag-2 81
Cc1cccc(NC(=S)NC2CCN(Cc3ccccc3)CC2)c1C	D2 antag 94
COc1ccc(C(=O)CCN2CCCCCC2)cc1	none
COc1ccc(OCC(=O)N/N=C\c2ccco2)cc1	none
CCCN(CC(=O)Nc1ccccc1C)C(=O)c1ccc(C(=O)c2ccccc2)cc1	D2 antag 42.8
O=C(CSc1n[nH]c(-c2ccco2)n1)Nc1ccccc1Cl	D2 antag 30
Cc1ccc(C2CCN(C(=S)Nc3cccc(C)c3)C2)cc1 (configuration not stated)	D2 PAM-2 75.4
Cc1ccc(C(=O)N2CCOCC2)cc1S(=O)(=O)Nc1cccc(C)c1C	D2 antag 42
COc1ccc(NC(=O)CSc2nc(O)cc(=O)n2-c2ccc(OC)cc2)cc1	D2 PAM-2 39.6
Cc1ccc(CNc2ccc(O)cc2)cc1	D2 PAM-1 70, D2 ag-1 inconclusive (no result: D2 PAM-2)
CC(=O)Nc1ccc(NC(=O)CCn2cnnn2)cc1	none
Nc1cc(C(=O)OCC(=O)Nc2ccc(N3CCOCC3)cc2)ccc1Cl	D2 antag 48.0
Cc1cc(OCC(=O)Nc2ccc(Br)cc2)cc2c1C(=O)CC(C)(C)O2	D2 antag 41.2
Cc1ccccc1Nc1nc(-c2sc(NC(=O)c3cccc(Cl)c3)nc2C)cs1	D2 PAM-2 31 (no result: D2 PAM-1, D2 ag-1)
CCOc1cccc(C(=O)Nc2c(C(=O)c3ccc(OC)cc3)oc3ccccc23)c1	none (no result: D2 PAM-1, D2 antag, D2 ag-1, D2 ag-2)
COc1ccc(C(NC(=O)C2CCN(CCOc3ccc(F)cc3)CC2)c2cccs2)cc1 (configuration not stated)	none (no result: D2 antag, D2 PAM-2, D2 ag-2)
Cc1cccc(C)c1NS(=O)(=O)c1ccc2c(c1)C(=O)c1ccccc1C2=O	D2 PAM-1 59.5
Cc1cc(C)c2c(n1)nn1c(NCCCn3ccnc3)cc(C)nc21	D2 PAM-2 33.8 (no result: D2 PAM-1, D2 ag-1)
Cc1ccc(C(=O)NNC(=S)NC(=O)c2ccccc2)cc1	none (no result: D2 antag, D2 PAM-2, D2 ag-2)
COc1cc(CC(=O)OCC(=O)NC(C)c2ccccc2)cc(OC)c1OC (configuration not stated)	none (no result: D2 antag, D2 PAM-2, D2 ag-2)
Cc1nc2cc(NC(=O)c3cccc(S(C)(=O)=O)c3)ccc2o1	D2 antag 33.4
Cc1ccc(CNC(=O)c2ccc(CS(=O)(=O)c3ccccc3C)o2)cc1	none
COc1ccccc1NC(=O)c1cc(S(=O)(=O)N(C)C2CCCCC2)ccc1F	none (no result: D2 PAM-1, D2 antag, D2 ag-1)
Cc1cccc(NC(=O)c2ccc3c(O)c(S(=O)(=O)c4ccccc4)c(=O)[nH]c3c2)c1C	none (no result: D2 PAM-1, D2 antag, D2 ag-1)
CCN(c1ccccc1)S(=O)(=O)c1ccc(NC(=O)c2nc(SC)ncc2Cl)cc1	none (no result: D2 PAM-1, D2 antag, D2 ag-1, D2 PAM-2)
CCC1CCc2sc(C(=O)O)cc2C1 (configuration not stated)	none
COc1ccccc1N(CC(O)Cn1ccnc1C)S(=O)(=O)c1ccc(C)cc1 (configuration not stated)	D2 antag 67.2
O=C(O)c1cc(N/N=C/c2ccc(N3CCOCC3)s2)ccc1Cl	none
Cc1ccc(OCC(O)CN2CCN(c3ccc(C)cc3)CC2)cc1 (configuration not stated)	D2 antag 53
O=C(COc1ccc(Cl)cc1)OCc1cc(=O)n2nc(-c3cccs3)sc2n1	none (no result: D2 PAM-1, D2 antag, D2 ag-1, D2 PAM-2)
O=C(O)c1ccccc1SCC(=O)N1CCCCC1	none
CC1C/C(=N/O)C(C)CN1 (configuration not stated)	D2 PAM-2 31
COc1ccccc1N1CCN(CC(O)COc2cccc3ccccc23)CC1 (configuration not stated)	D2 antag 86
CCCN1C(=O)c2cccc3c(N4CCCCC4)ccc(c23)C1=O	none
COc1ccc(CCNC(=O)CCN2C(=O)C3CC=CCC3C2=O)cc1OC (configuration not stated)	D2 antag 64
Cc1nc2nc(CNC(=O)OC(C)(C)C)nn2c(C)c1CCC(=O)NCc1ccccc1Cl	none (no result: D2 PAM-1, D2 antag, D2 ag-1)
